Compounds with a hit are over-represented: about 4% of the library has one in this group of screens.
MITF TRPM1 inh – reduces MITF-dependent TRPM1 promoter luciferase signal; inhibition, % at 12.5 µM; 330,000 tested, 0.83% active; SK-MEL-5 TRPM1 promoter luciferase, 24 h;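 active = mean inhibition across replicates of 60% or more, whatever share of single replicates reaches that level; inconclusive = some that reach 60%, reason not given; inactive = mean inhibition across replicates below 60%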
HIF-2a inh – HIF-2a inhibition. 786-0 RCC cells HIF-2a reporter, luciferase luminescence, overnight. inhibition, % at 18.8 µM. 360,000 tested, 0.72% active. AID 624352;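 active = inhibition of the luminescence signal of 40% or more relative to plate controls, in a single-dose primary screen at 18.75 µM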
LMP1 NFkB inh – inhibitors of Epstein-Barr LMP1-induced NF-kappaB reporter | 350,000 tested, 0.69% active | AID 504558 | LMP1-induced NF-kappaB luciferase reporter cells, luminescence | inhibition, % at 12.5 µM; in the data active = inhibition above about 41%; inconclusive = no clear call, values can overlap the other calls;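 also: 0% = neutral control wells and 100% = reference inhibitor control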
Peg3 prom inh – reduces Peg3 promoter-driven luciferase expression in HeLa | 360,000 tested, 1.7% active | inhibition, % at 20 µM | HeLa PEG-Prom luciferase reporter, luminescence, overnight | AID 588405;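 active = inhibition of at least 50% at 20 µM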
TROY NFkB inh – inhibitors of TROY-dependent NF-kB signaling; Q293 LMP1-TROYcd NF-kB luciferase reporter, 4 h; inhibition, % at 10 µM; 360,000 tested, 0.98% active; AID 1347056;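 active = compounds whose plate-normalised and pattern-corrected inhibition of the luciferase reporter signal at the single screening dose is 50% or more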
TWEAK-Fn14 inh – inhibitors of TWEAK-Fn14 interaction signaling; TWEAK-stimulated Fn14 reporter cells, luciferase luminescence, 8 h; inhibition, % at 10 µM; 360,000 tested, 2% active; AID 1159606; in the data active = inhibition above about 50%
* = called active by the depositor; ? = inconclusive; · = no result given.

SMILES | MITF TRPM1 inh | HIF-2a inh | LMP1 NFkB inh | Peg3 prom inh | TROY NFkB inh | TWEAK-Fn14 inh
COc1cccc(NC(=O)N2CCc3nc(Nc4cc(Cl)cc(Cl)c4)ncc3C2)c1 | · | -48 | · | 28 | 0 | 13
Cc1ccc(C(=O)Nc2cccc(C(=O)O)c2)cc1S(=O)(=O)N1CCOCC1 | 19 | -14 | 14 | -39 | -3 | -28
O=C(c1ccc(Cl)nc1)N1CCc2ccccc2C1 | -4 | 4 | -4 | -1 | · | 79*
O=C(C1COc2ccccc2O1)N1CCN(Cc2ccc(Br)cc2F)CC1 (stereo not given) | 11 | 14 | 3 | 30 | 15 | 64*
CNC(=O)c1ccccc1NC(=O)c1c(O)c2c([nH]c1=O)CCCC2 | -1 | -105 | -10 | -38 | 5 | 15
CC(=O)c1ccc(NS(=O)(=O)Cc2ccccc2)cc1 | 6 | -7 | -1 | -2 | 8 | 6
CCOC(=O)CCSc1nc(C)c2cc(OC)ccc2n1 | -71 | -23 | -2 | -305 | -47 | -31
COc1cccc(C(=O)Nc2nc3ccccc3s2)c1 | -64 | -267 | -70 | -249 | -18 | 30
CN1CCN(c2ccc(NC(=O)c3sc4ccccc4c3Cl)cc2)CC1 | -12 | -108 | 13 | -180 | 60* | -30
COc1ccc(C(=O)Nc2ccc(C(=O)Nc3cccnc3)cc2)cc1 | 9 | 8 | 3 | 12 | 6 | -14
CNS(=O)(=O)c1cccc(C(=O)OCC(=O)NC(C)CCc2ccccc2)c1 (stereo not given) | 11 | -3 | 42* | 18 | -18 | -2
O=C(O)CCCC(=O)OCc1c(-c2ccccc2)ncc2ccccc12 | -1 | -3 | -3 | -5 | -16 | -3
N/C(Cc1ccc([N+](=O)[O-])cc1)=N\OC(=O)c1ccc2ccccc2c1 | 13 | -66 | -18 | 81* | 59* | -3
O=C(Nc1nc(-c2ccc(F)cc2)cs1)C1CCN(C(=O)c2ccc(F)cc2)CC1 | 35 | -9 | 40 | 0 | 30 | 57*
CCn1c(C)nc2cc(C(=O)OC(C(F)(F)C(F)F)C(F)(F)C(F)F)ccc21 | -46 | -190 | -62 | -288 | 57* | 1
CCC(C)c1ccc(C(C)NC(=S)NCc2ccc(F)cc2)cc1 (stereo not given) | -2 | 4 | -1 | 51* | 40 | 6
CCOc1ccc(S(=O)(=O)N2CCCCC2)cc1NC(=O)c1ccccc1 | 6 | 2 | -3 | 18 | 10 | 0
O=C(Nc1ccc(Br)cn1)c1cccc(-c2cc3ccccc3oc2=O)c1 | -50 | -82 | -16 | -175 | -73 | -72
CC1N(C)c2cc(NC(=O)c3ccco3)ccc2C1(C)C (stereo not given) | -20 | -194 | -8 | -210 | 53* | 49
CCc1ccccc1OCC(=O)N1CCN(c2ncccn2)CC1 | 9 | 4 | -2 | -8 | -9 | 0
S=c1[nH]nc(C2CCCCC2)n1/N=C/c1ccncc1 | -3 | 11 | 48* | 2 | 14 | 82*
Cc1cc(Cl)ccc1OCC(=O)OCC(=O)Nc1ccc(Cl)cn1 | · | 16 | -28 | 3 | -16 | -3
Cc1ccc2nc3n(c(=O)c2c1)-c1cc2ccccc2cc1C(=O)NC3Cc1ccc(O)cc1 (stereo not given) | · | 10 | 12 | 69* | 34 | 26
CCOC(=O)c1c(C)[nH]c(C(=O)N/N=C/c2ccc(Br)cc2)c1C | 19 | -32 | -3 | -9 | 41 | 55*
COc1ccc2cnn(Cc3ccccc3)c(=O)c2c1OC | 0 | -68 | 3 | -154 | 51* | 28
SMILES | MITF TRPM1 inh | HIF-2a inh | LMP1 NFkB inh | Peg3 prom inh | TROY NFkB inh | TWEAK-Fn14 inh
CC1CC(=O)NN1C(=O)c1ccccc1 (stereo not given) | 8 | 9 | -1 | 4 | -12 | -10
COc1ccc(NC(=O)CN2CCN(CC(=O)Nc3ccc(F)cc3F)CC2)cc1 | -11 | -43 | -2 | -22 | -32 | -28
CCOc1ccc(C(=O)NC(=S)N(Cc2ccccc2)Cc2ccccc2)cc1 | 17 | 4 | 50* | 11 | 42 | 19
Cc1cnc(NC(=O)CC2OC(=O)c3ccccc32)s1 (stereo not given) | 0 | 7 | 6 | 6 | -7 | 9
COc1ccc(-c2c(C)nc3c(-c4ccsc4)cnn3c2N)cc1 | -85 | -188 | -30 | -188 | 57* | 32
Nc1nc2n[nH]nc2c(=O)[nH]1 | 65* | 5 | -16 | 13 | -7 | 3
CN1CCN(C(=O)c2ccc(Cc3cn(C)c4ccccc34)nc2)CC1 | · | -20 | · | 7 | 2 | -20
Cc1[nH]c2ccccc2c1/C=C/c1nc2ccccc2c(=O)n1CCO | -18 | -8 | -27 | -14 | 55* | 13
CCN1CCN(S(=O)(=O)c2c[nH]c(C(=O)OC)c2)CC1 | · | 3 | -7 | -3 | -4 | 2
Cc1ccc(C2(c3ccccc3)NC(=O)N(CC(=O)NC3(C#N)CCCC3)C2=O)cc1C (stereo not given) | 8 | 10 | -2 | 14 | -6 | 3
CCCn1c(SCC(=O)Nc2cccnc2Cl)n[nH]c1=O | -8 | -3 | -9 | 5 | 4 | -10
O=C(NCCCSc1ccccc1)c1cc(Cl)ccc1O | 0 | -22 | -3 | 36 | 37 | 55*
Cc1cc(-n2c(C)cc(C(=O)COc3ccc(F)c(F)c3)c2C)no1 | -58 | -205 | -6 | -175 | -5 | -13
CC1(Cc2ccc(OC(F)(F)F)cc2)C(=O)Nc2c(Cl)ccc(Cl)c21 (stereo not given) | · | 7 | · | 9 | -12 | -8
CCc1ccc(NC(=O)Nc2ccsc2C(=O)OC)cc1 | -32 | -110 | -16 | -168 | 63* | 53*
O=C(N/C(=C/c1ccc(Br)cc1)C(=O)N1CCOCC1)c1ccc(Br)o1 | -8 | 19 | 61* | -1 | -2 | -14
CCN1CCCC1CN(Cc1cc2ccc(C)cc2[nH]c1=O)C(=S)Nc1cccc(OC)c1 (stereo not given) | -15 | -29 | 4 | 1 | -12 | 18
CCOC(=O)N/N=C\c1ccc([N+](=O)[O-])s1 | 29 | -21 | 7 | -148 | -24 | -6
COc1ccc2c(c1)C(c1ccc(C)o1)=NNC(c1ccccc1)=N2 | 2 | -19 | 43* | -23 | -12 | -16
CCOC(=O)CN1C(=O)N[C@@H](CCc2ccccc2)[C@@H](C(=O)OC)[C@H]1C | -1 | 6 | 1 | 14 | -15 | 6

Assay outcomes deposited in PubChem by several laboratories.
